Results filed as inconclusive are left out. Active and inactive are the calls of the source. How the source made its calls: active means hit-call score of the fitted dose curve at least 0.9, where 1 is the maximum; inconclusive means response in the unintended direction; inactive means score below 0.9.

Cellular tumor antigen p53 (Homo sapiens), sequence (P04637 whole entry, looked up): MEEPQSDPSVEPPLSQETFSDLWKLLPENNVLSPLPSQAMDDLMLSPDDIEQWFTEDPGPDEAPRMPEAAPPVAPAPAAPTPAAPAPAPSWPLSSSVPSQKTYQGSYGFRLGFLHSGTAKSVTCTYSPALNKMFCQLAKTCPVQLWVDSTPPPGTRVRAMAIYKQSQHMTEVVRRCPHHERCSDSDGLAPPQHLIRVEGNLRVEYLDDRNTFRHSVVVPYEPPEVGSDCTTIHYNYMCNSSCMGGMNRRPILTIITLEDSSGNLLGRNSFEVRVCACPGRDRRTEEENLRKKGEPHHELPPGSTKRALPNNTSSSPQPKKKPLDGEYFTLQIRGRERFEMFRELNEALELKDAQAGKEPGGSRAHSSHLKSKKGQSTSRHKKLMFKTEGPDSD

The assay deals with Cellular tumor antigen p53 (Homo sapiens) (UniProt P04637). Put plainly: TOX21_p53_BLA_p4_ratio: Tox21 HCT-116 p53 Agonism Beta-lactamase Assay, Ratio, Phase 4 (AID 2283601). In outline:
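HCT-116 p53 beta-lactamase reporter cells (4000/well) preincubated 5 h, then compound (217-fold dilution of DMSO stock) for 16 h at 37C. CCF4-AM substrate added 2 h at room temperature; 460/530 nm emission ratio fitted upward versus DMSO.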
`C[N+](C)(C)CC(O)CCl` (centres undefined): the outcome was inactive. `C=CCCCCCCCCCCC`: the result was inactive. Regarding `CC(C(=O)O)c1ccc(CC2CCCC2=O)cc1` (centres undefined), the result was inactive. As for `Cc1ccc(C(=O)Nc2ccc(S(=O)(=O)O)c3cc(S(=O)(=O)O)cc(S(=O)(=O)O)c23)cc1NC(=O)c1cccc(NC(=O)Nc2cccc(C(=O)Nc3cc(C(=O)Nc4ccc(S(=O)(=O)O)c5cc(S(=O)(=O)O)cc(S(=O)(=O)O)c45)ccc3C)c2)c1`, the outcome was inactive.

Source of the values: PubChem BioAssay (EPA / NIEHS).
